# Compounds with a hit are over-represented: about 2.3% of the library has one in this group of screens.
# KDM4E inh – JMJD2E (human) inhibition; B2RXH2; JMJD2E catalytic domain, FDH-coupled NADH fluorescence (FDH is formaldehyde dehydrogenase); Potency, µM (highest dose often 57.1 µM), hits mostly inhibitors; hit rate 1.6% among 230,000; active = well fitted inhibition curve with a large enough effect, not every such curve was filed as active; inconclusive = small, poorly fitted or top-dose-only effect, or another doubt; inactive = no such curve, though single readings can be large or run the other way; also: nearly all actives have a fitted effect of over 50% in size
# Target sequence (B2RXH2 1-337 limits assumed): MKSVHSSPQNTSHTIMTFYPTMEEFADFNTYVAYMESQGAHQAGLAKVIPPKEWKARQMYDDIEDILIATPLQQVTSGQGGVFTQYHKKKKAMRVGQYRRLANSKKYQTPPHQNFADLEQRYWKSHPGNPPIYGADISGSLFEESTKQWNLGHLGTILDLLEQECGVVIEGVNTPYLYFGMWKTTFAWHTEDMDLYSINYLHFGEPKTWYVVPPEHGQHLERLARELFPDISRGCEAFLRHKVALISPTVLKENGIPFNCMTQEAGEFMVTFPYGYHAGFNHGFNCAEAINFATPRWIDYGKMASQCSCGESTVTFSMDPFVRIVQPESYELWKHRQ
# FBPA coupling cs – counter-screen for Giardia aldolase inhibitors: coupling enzyme system. activity change, negative = inhibition, % at 58.2 µM, hits read low. hit rate 0.67% among 290,000. coupling enzyme system counterscreen, AmpLite Red fluorescence. AID 2472; in the data active = activity change below about -30%
#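 Counterscreen lacking aldolase: glyceraldehyde-3-phosphate coupling-enzyme reagent preincubated 10 min at RT with compound (at 57.5 uM final), then substrate/coupling system with AmpLite Red added; fluorescence read at 525/598 nm after 20 min RT.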
# RGS12 GoLoco inh – inhibitors of human Gai1-RGS12 GoLoco interaction (red fluorophore). P63096. Potency, µM (titrated, usually from 61.6 µM), usual class: inhibitors. AID 880. Gai1:RGS12 GoLoco peptide FP, rhodamine, 10 min. hit rate 0.44% among 230,000; active = well fitted inhibition curve with a large enough effect, not every such curve was filed as active; inactive = no such curve, though single readings can be large or run the other way; also: nearly all actives have a fitted effect of over 30% in size
# Target sequence (P63096 whole entry, looked up): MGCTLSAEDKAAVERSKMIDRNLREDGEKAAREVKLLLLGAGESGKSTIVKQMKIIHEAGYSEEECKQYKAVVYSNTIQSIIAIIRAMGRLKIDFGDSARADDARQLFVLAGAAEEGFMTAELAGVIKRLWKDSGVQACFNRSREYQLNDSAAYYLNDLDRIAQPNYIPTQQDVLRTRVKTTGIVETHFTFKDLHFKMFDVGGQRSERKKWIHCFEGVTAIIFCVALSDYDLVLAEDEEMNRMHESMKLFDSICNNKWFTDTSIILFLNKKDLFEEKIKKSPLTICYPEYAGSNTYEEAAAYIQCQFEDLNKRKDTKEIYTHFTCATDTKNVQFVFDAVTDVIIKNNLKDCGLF
# VDR inhibitor – inhibitors of human vitamin D receptor; AID 504847; Potency, µM, usual class: inhibitors; hit rate 0.93% among 400,000; VDR-SRC2-3 peptide fluorescence polarization, 2 h
#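 The screen uses fluorescence polarization to detect compounds that interfere with recruitment of the SRC2-3 coactivator peptide to VDR; plates are read after 2 h at room temperature.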
# HTT aggregate – inhibitors of mutant huntingtin aggregate formation in PC12 cells | PC12 HttQ103-GFP aggregates, Acumen cytometry, 40 h | Potency, µM (series often up to 46.1 µM), usual class: inhibitors | hit rate 1.1% among 220,000 | AID 1688; also: nearly all actives have a fitted effect of over 60% in size
#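 Inducible Q103 Huntingtin exon 1–GFP PC12 line, 1500 cells/well in phenol red free DMEM with 5% equine and 5% calf serum. Tebufenozide 100 nM induced expression; compounds titrated; aggregates quantified by cytometry.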
# HTT cytoprotect – protects HTT-Q103 PC12 cells, measured by ATP; Potency, µM (top dose mostly 56.4 µM), most hits filed as activators; AID 1471; hit rate 0.14% among 230,000; PC12 HTT-Q103 induced, cytoprotection, ATP luminescence, 40 h; also: nearly all actives have a fitted effect of over 45% in size
#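 ATP quantification (ATPlite) reports survival of PC12 cells in which tebufenozide, 100 nM final, switches on Htt exon 1 with 103 glutamines linked to GFP; compounds are titrated.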
# Hits are given with their value; - = inactive; ? = inconclusive; . = no result given; ! = not active in a repeat; [ ] = dose if it differs, or a comment. Unless noted, calls follow the shape of the dose curve; as a rule, active = well fitted curve in the direction sought with a large enough effect; inconclusive = small, poorly fitted or top-dose-only effect, or another doubt; inactive = no such curve, though single readings can be large; an effect the other way counts as inactive or inconclusive.
SMILES,KDM4E inh,FBPA coupling cs,RGS12 GoLoco inh,VDR inhibitor,HTT aggregate,HTT cytoprotect
O=P1(O)Oc2c(c(-c3ccccc3)cc3ccccc23)-c2c(-c3ccccc3)cc3ccccc3c2O1,-,-,-,-,.,-
Cc1[nH]c2ccccc2c1CC#N,-,-,-,-,-[9.22 µM],-[10 µM]
C=CCOc1ccc(C(=O)Nc2ccccc2C(=O)NCc2cccnc2)cc1,.,-,.,-,.,.
Cc1cc(C(=O)N2CCCC(Nc3ccccc3)C2)c2ccc(F)cc2n1 (stereo unspecified),.,-,.,-,.,.
CC(=O)Nc1ccc(NC(=O)C2(C)CC2(Cl)Cl)cc1 (stereo unspecified),-,-,-,79µM,-,.
CCC/C=C1/CCCOC(C(=O)NCc2ccc(C)o2)(C(F)(F)F)C1 (stereo unspecified),.,-,.,50µM,.,.
CCn1c2ccccc2c2cnc(N=CN(C)C)c(C#N)c21,?,-,-,-,8.9µM,-
CC(NC(=O)c1cc2ccccn2n1)c1ccccc1 (stereo unspecified),.,.,.,-,.,.
COc1ccccc1N1CCN(C(=O)c2oc3ccc(F)cc3c2C)CC1,-,-,-,-,11µM,-[10 µM]
CC1=NN2C(=N)/C(=C\c3ccc(SCc4ccccc4)o3)C(=O)N=C2S1,-,-,-,-,-,-
Cc1ccc2sc(C)[n+](CCCS(=O)(=O)[O-])c2c1,-,-,-,-,-,-
O=C(CCN1CCC(c2ccccc2)C1)c1ccc2c(c1)OCCO2 (stereo unspecified),18µM,-,-,14µM,?,-
O=C(N/N=C/c1ccc(N2CCOCC2)o1)c1ccccc1[N+](=O)[O-],?,-,-,?,?,.
O=C(CC1C[C@H](C(=O)N2CCCCC2)[C@@]2(CCc3ccccc3)c3[nH]c4ccccc4c3CCN2C1=O)NCCCn1ccnc1 (stereo partly specified),.,.,.,-,.,.
COc1ccccc1N1CCN(/N=C/c2ccc(O)c(O)c2)CC1,28µM,-,-,-,-[9.22 µM],-[10 µM]
CCCN(CCC)C1=CC(=[N+]2CCCC2)CC(C)(C)C1,-,-,7.94µM,-,11.2µM,-[0.074 µM]
Oc1cccc(/C=N/Nc2ccc(Cl)nn2)c1,.,-,.,-,.,.
CC(C)CC1=NN2C(=N)/C(=C\c3coc4ccccc4c3=O)C(=O)N=C2S1,?,-,-,79µM,-,-
COc1ccc2c(c1)NC(C)(C)C=C2C,?,-33,-,-,-,-
CCOC(=O)C1CCN(Cc2ccc(F)cc2)CC1,-,-,-,-,-,-[10 µM]
COc1ccc(-n2cnc3cc(C(=O)NCCN4CCOCC4)ccc32)cc1,-,-,-,-,-,-
COc1ccc2[nH]c(=O)c(CN(CC3CCCO3)C(=O)Nc3ccc(F)cc3)cc2c1 (stereo unspecified),?,-,-,-,11µM,-[10 µM]
Nc1cc(=O)nc(SCC(=O)Nc2cccc(Cl)c2)n1CCc1ccccc1,.,.,.,-,.,.
O=C(Nc1nc(-c2ccc3ccccc3c2)cs1)C1CCN(S(=O)(=O)c2cccs2)CC1,18µM,-,-,-,-,-[10 µM]
CN(C)c1ccc(C(=S)Nc2ccccc2)cc1,-,-,-,-,-,-[10 µM]
SMILES,KDM4E inh,FBPA coupling cs,RGS12 GoLoco inh,VDR inhibitor,HTT aggregate,HTT cytoprotect
COC(=O)c1cc(Nc2cc(C)c3c(O)cccc3n2)cc(C(=O)OC)c1,-,-,-,-,-[9.22 µM],-[10 µM]
Cc1ccc(/C=C2/Sc3ccc(C(=O)NCc4ccccn4)cc3NC2=O)cc1,.,.,.,-,.,.
CCN(CC)S(=O)(=O)c1cc(NC(=O)COC(=O)c2ccc(NC(=O)CC#N)cc2)ccc1C,4µM,-,-,-,-,-
Cc1c(Cl)ccc2c(C(=O)Nc3cc(C(C)(C)C)on3)cc(-c3ccccn3)nc12,.,-,.,-,.,.
O=C(O)c1ccc(S(=O)(=O)c2ccc(Sc3ccc(C(=O)O)c(C(=O)O)c3)cc2)cc1,?,-,-,-,.,.
COc1cccc(NC(=S)NNC(=O)C(C)n2nc(C)c([N+](=O)[O-])c2C)c1 (stereo unspecified),-,-,-,-,-,-
O=C(CSc1nncs1)Nc1ccc2c(c1)OCO2,-,-,-,-,-,-
O=C(c1ccccc1O)N1CCOCC1,-,-,-,-,-[9.22 µM],-[10 µM]
O=C1CSc2ccc(C(=O)Nc3cccc(S(=O)(=O)Nc4ccc(Br)cc4)c3)cc2N1,-,-,-,-,7.9µM,-[10 µM]
Cc1ccc(S(=O)(=O)/N=C2\C=C(NS(=O)(=O)c3ccccc3)C(=O)c3ccccc32)c(C)c1,.,.,.,-,.,.
COc1ccc2nc(-c3ccccc3)[nH]c2c1,?,-32.4,-,-,-,-[10 µM]
COc1ccc(-c2cc(=O)oc3cc(OC(C)C(=O)NC4CC4)ccc23)cc1 (stereo unspecified),.,-,.,-,.,.
CCCNC(=O)c1c(N)n(-c2cc(OC)cc(OC)c2)c2nc3ccccc3nc12,?,-,-,-,18µM,-[0.074 µM]
Nc1c(C(=O)NCc2ccco2)c2nc3ccccc3nc2n1CCc1ccccc1,?,-34,-,-,?,.
COc1ccc(C/C(O)=C(\C#N)c2nc3ccccc3s2)cc1,-,-,-,-,13µM,-[10 µM]
COc1cccc(N=Nc2c(N)[nH]n3c(=O)cc(-c4ccccc4)nc23)c1,-,-,-,-,10µM,-
O=C(CNC(=O)c1ccccc1Br)N/N=C\c1cc([N+](=O)[O-])cc(Br)c1O,.,-,.,-,.,.
CCCCN(CC)S(=O)(=O)c1ccc(C(=O)Nc2nnc(CSC)o2)cc1,?,-,-,-,10µM,-
O=C(O)CN(CCN(CC(=O)O)CC(=O)O)CCN(CC(=O)O)CC(=O)O,6.31µM!,-,-,-,-,?
COc1cccc(/C=N/NC(=O)CNC(=O)CCc2ccccc2)c1O,4µM,-,-,-,-[9.22 µM],-[10 µM]
Nc1nnc(CC(=O)N/N=C/c2cccc([N+](=O)[O-])c2)s1,-,-,-,-,-,-
N#C/C(=C\c1c[nH]c2ccccc12)C(=O)c1ccc(O)c(O)c1,2.2µM,.,-,?,.,-[1.9 µM]
COc1ccc(-c2nc3cnc(N4CCOCC4)nc3n(-c3ccccc3)c2=O)cc1,.,-,-,-,.,-
CC1=c2c(oc3cc(O)c(Nc4c(C)cc(O)cc4O)c(C)c23)=CC(=O)C1=Nc1c(C)cc(O)cc1O,.,.,3.2µM,.,.,-[10 µM]
Cc1onc(-c2ccccc2Cl)c1C(=O)Nc1nnc(-c2ccc(Br)cc2)s1,?,-,-,-,?,-[10 µM]
COc1cc(C)c(/C=C/C(C)=C/C=C/C(C)=C/C(=O)O)c(C)c1C,.,.,-,44.7µM!,-,-
Cc1ccccc1NC(=O)C1CCN(c2cc(-c3ccccc3)nc3ncnn23)CC1,-,-,-,?,-,-[10 µM]
